The test has as its target AMP-activated protein kinase, AMPK (Homo sapiens) (UniProt P54646+O43741+P54619+Q9UGJ0+Q9Y478+Q13131+Q9UGI9). In words: AMP-dependent Kinase enzyme assay. An in vitro enzyme assay that detects ADP turnover that is directly proportional to AMPK activity. This uses naive AMPK that is activated during the assay with MK-8722. In kind it is functional. Set-up: scale not given: direction of the effect not stated beside the values. Particulars: 30 µM.
As to `Cc1ccc(CCCC(=O)N2CCC(=O)Nc3cccnc32)s1`, the Percent Effect was -8.96%.
For the molecule `Nc1nc(CC(=O)N2CCCC(CCc3cccc(F)c3)C2)cc(=O)[nH]1` (stereo not given), the Percent Effect is -9.77%.
Consider `Cc1ncccc1CNC(CCO)C1CCCCC1` (stereo not given), for which the Percent Effect is -0.143%.
Regarding `CN(Cc1cnn(C)c1)C(=O)Nc1cccnc1-n1cccn1`, the Percent Effect was 0.000815%.
For the molecule `CCc1nc(CCNS(=O)(=O)c2cccc(C(=O)N(C)CC)c2)cs1`, the Percent Effect is 1%.
Next, `CC(C)c1nccc(CN(C)Cc2cnn(-c3ccccc3)c2)n1`: -5.06%; `Nc1cc(-c2c[nH]nc2C2CCN(C(=O)C3CCCC3)C2)ccn1` (stereo not given): -6.9%.
Turning to `COc1cc(-c2cccc3c2OC(CN)C3)ccc1O` (stereo not given), the Percent Effect came out at 59.7%.
Next, `CCc1ccc(CC)c(NCc2cnc(N3CCOCC3)nc2)c1`: -6.68%.
Consider `Cn1cnc(S(=O)(=O)N2C[C@@H]3CC[C@H](C2)N(Cc2ccccn2)C3)c1`, for which the Percent Effect turned out to be 84.4%.
Next, `O=C(NCCC1CN(C2CCCC2)CCO1)c1c[nH]c(=O)[nH]c1=O` (stereo not given): 5.79%.
Next, `Cc1cnn(Cc2cccc(OCC(N)=O)c2)c1`: -0.231%; `O=C(Cc1ccc(Cl)cc1)N[C@@H]1CCC[C@@H](O)[C@@H]1O`: 22.5%; `COc1ncc(NCc2ccsc2)cc1C(N)=O`: 5.38%.
Next, `Cc1ccc(N(CCC#N)C(=O)CCc2cscn2)cc1C`: -7.79%; `COCCCNC(=O)Cc1nc(-c2ccncc2)n[nH]1`: 14.5%; `Clc1cc(NCc2ncc[nH]2)nc2[nH]ccc12`: 24.1%.
In the case of `CN(C)C[C@@H]1CN(C(=O)c2cc(-c3ccccc3)n[nH]2)C[C@@H]1CO`, the Percent Effect is -6.79%.
Next, `CCOC(=O)c1n[nH]cc1CN1CCOC(Cc2ccccc2)C1` (stereo not given): -0.201%; `CCC(C)(CC(=O)OC)NCc1c(C)noc1C` (stereo not given): 4.75%.

(Values after ChEMBL document CHEMBL3988442, “University of Dundee, Small-Polar-MMV Screening Library” (2021).)
